Compound activity (PubChem)
USP28 block = inhibitors of human USP28 deubiquitinase | 3% of 47,000 active | inhibition, % at 25 µM | Ubiquitin carboxyl-terminal hydrolase 28 (Homo sapiens), Q96RU2 | purified USP28, Ub-rhodamine cleavage fluorescence, 30 min
USP8 block = inhibitors of human USP8 deubiquitinase; Ubiquitin carboxyl-terminal hydrolase 8 (Homo sapiens), P40818; purified USP8, Ub-rhodamine cleavage fluorescence, 30 min; inhibition, % at 20 µM; 4.2% of 47,000 active
USP30 inh = inhibitors of human USP30 deubiquitinase; Ubiquitin carboxyl-terminal hydrolase 30 (Homo sapiens), Q70CQ3; purified USP30, Ub-rhodamine cleavage fluorescence; inhibition, % at 25 µM; 5.3% of 47,000 active
USP17 inh = inhibitors of human USP17 deubiquitinase | purified USP17, Ub-rhodamine cleavage fluorescence, 3 h | inhibition, % at 50 µM | 6.5% of 47,000 active | Ubiquitin carboxyl-terminal hydrolase 17-like protein 5 (Homo sapiens), A8MUK1
* hit, by the source's call; / = no result given. This is a sample that favours compounds with a hit; in the whole collection about 13% have one here. No stated cut-off is given here; in the data, active means inhibition above about 30%; inactive means the rest.

SMILES	USP28 block	USP8 block	USP30 inh	USP17 inh
Cc1nn2c(C)c(C(=O)N3CCN(Cc4ccccc4)CC3)cnc2c1-c1ccc(F)cc1	-18	-19	-23	-20
COc1ccc(OC)c(NC(=O)C2c3ccccc3C(=O)N(C3CCCC3)C2c2cccs2)c1 (configuration not stated)	-5	0	4	-1
N#Cc1cc2c([nH]c1=O)CC(c1ccccc1)C/C2=N\Nc1ccccc1 (configuration not stated)	-4	51*	-54	0
O=C(Nc1ccc(-c2nnc3n2CCCCC3)cc1)c1cc2ccccc2o1	35*	-4	-2	-2
Cc1ccc(NC(=O)CSc2ccccc2C(=O)Nc2ccc3c(c2)NC(=O)C(C)O3)cc1 (configuration not stated)	-1	37*	-36	13
O=C(Nc1cccc(N2CCCC2)c1)c1ccccc1SCc1ccccc1	-21	-10	-59	-42
COc1ccc(Cl)cc1N(C)C(=O)c1noc2c1CCc1sccc1-2	23	14	34*	21
O=C(NC1CC1)c1cc(-c2cccnc2)n(-c2ccccc2)n1	16	16	31*	16
Cc1cc(-c2nnc(-c3ccccc3)o2)c(C)n1CC(=O)N1CCN(c2ccccn2)CC1	-1	-3	11	0
COc1ccccc1OCCCn1c(CNC(=O)c2ccco2)nc2ccccc21	11	3	-10	-4
Cc1ccc(C2/C(=C(\O)c3ccc(F)cc3)C(=O)C(=O)N2c2nc3ccc(F)cc3s2)cc1 (configuration not stated)	10	-13	1	/
O=C(CCCCn1c(=O)c2ccccc2n(CC(=O)Nc2ccc(F)c(Cl)c2)c1=O)NCc1ccco1	22	59*	-6	70*
CN1C(=O)COc2cc(-c3noc(C(=O)NCc4ccc(F)cc4)n3)ccc21	11	41*	76*	54*
Cc1sc(NC(=O)CNc2ccccc2)nc1-c1ccc2c(c1)CCN2C(=O)C1CCCCC1	10	63*	-2	47*
COC(=O)c1ccc(CNC(=O)c2cc3ccccc3oc2=O)cc1	/	0	/	62*
Cc1cc(NC(=O)/C=C/c2ccccc2)c2ccccc2n1	-11	-3	-53	-23
O=C(COc1ccccc1-c1nnc(-c2ccccc2)o1)Nc1ccccc1F	0	9	26	46*
COc1cccc(CN2C(=O)c3cc4ccccc4n3CC2(C)C(=O)NC2CCCC2)c1 (configuration not stated)	0	35*	-106	11
CCOc1cc(CNC(=O)Cc2c(C)n[nH]c2C)ccc1OC	0	-4	2	0
CCN1CCN(C2=NS(=O)(=O)C(c3ccc(C)c(C)c3)=C2C)CC1	15	13	22	23
COc1ccc(C2CC(c3ccc(OC)cc3)n3ncnc3N2C(=O)C2CC2)cc1 (configuration not stated)	10	6	37*	9
CCCCSc1nc(N)c2c3c(sc2n1)COC(CCC)C3 (configuration not stated)	3	1	-1	-3
CN1c2ccccc2-c2ccccc2C12C=Cc1cc([N+](=O)[O-])ccc1O2 (configuration not stated)	5	-10	-26	-4
CCCC(=O)N(Cc1ccccc1)c1nnc(C23CC4CC(CC(C4)C2)C3)s1	12	7	12	8
COc1cc2cc(C(=O)NCC(=O)Nc3nc4ccccc4s3)n(C)c2cc1OC	5	3	19	33*
SMILES	USP28 block	USP8 block	USP30 inh	USP17 inh
COc1ccc(-c2nc(C)cc(C)c2CNC(=O)C2CCC2)cc1	-9	6	2	-3
CC1(C)Cc2c(c(N3CCCC3)nc3sc4c(NCc5ccccn5)ncnc4c23)CO1	3	3	1	4
Cc1ccc(N2C(=O)c3ccccc3C2Nc2ccc(Br)cc2)nc1 (configuration not stated)	11	7	11	9
Cc1sc(NC(=O)CN2CCc3ccccc3C2)nc1-c1ccc2c(c1)CCN2C(=O)C(C)C	-36	47*	-241	-5
CCN1C(=O)Cc2cc(NS(=O)(=O)c3ccccc3)ccc21	13	16	24	17
O=C(c1ccccc1)N1CCN(c2cc(-c3ccccc3)[nH]n2)CC1	-7	-10	0	-1
O=C1CC(c2ccccc2)Cc2nc(Nc3cc(Cl)cc(Cl)c3)ncc21 (configuration not stated)	-9	-2	-5	33*
O=C(c1ccc2cc[nH]c2c1)N1CCC(Nc2cccnc2)C1 (configuration not stated)	-14	83*	-42	68*
CN(C(=O)COc1ccccc1-c1nnc(-c2ccccc2)o1)c1ccccc1	9	10	30	9
Cc1cccc(NS(=O)(=O)c2cc(C(=O)Nc3ccccc3)ccc2Cl)c1	7	16	11	17
O=C1c2cc3c(cc2CCC1CN1CCOCC1)OCCO3 (configuration not stated)	10	29	11	4
O=C(c1ccc(N2CCc3ccccc32)nn1)N1CCc2ccccc21	-23	12	1	52*
CCn1cc2c(n1)c(=O)n(Cc1ccccc1)c(=O)n2CC(=O)NCc1ccc(C)cc1	27	60*	90*	56*
Cc1ccc(S(=O)(=O)N2CC[C@@H]3CN(C(=O)c4ccccc4)[C@@H]3C2)cc1	12	22	35*	11
CCc1cc(=O)n(CC(=O)Nc2ccc3c(c2)OCCO3)c2c1c(C)nn2-c1ccc(C)cc1	17	44*	32*	31*
COc1ccc(S(=O)(=O)c2ccc(NC(=O)c3cccc(Cl)c3)cc2C#N)cc1	-3	0	19	33*
Cc1ccccc1NC(=O)CSc1ncnc2c1sc1nc(C)c3c(c12)CC(C)(C)OC3	-12	-1	5	0
O=C(CSC1=NC2(CCCC2)Nc2ccccc21)Nc1cccc(Cl)c1	-32	-20	-159	2
CCNc1nc(SCc2ccc(C)cc2)nc2c1CCCC2	27	14	39*	18
CCOC(=O)C1CCN(C(=O)c2ccc3c(c2)NC(=O)C(CS(=O)(=O)Cc2ccccc2Cl)N3)CC1 (configuration not stated)	-48	49*	-231	0
Cc1cccc(C)c1NC(=O)CSc1nnc(-c2cc3ccccc3[nH]2)o1	-11	19	-124	0
Cc1ccc(NC(=O)c2cnc(N3CCOCC3)nc2)cc1C	22	-11	-7	2
COCCn1c(C(=O)N2CCN(c3ccccc3)CC2)cc2c1c1ccccc1n2C	-21	-112	-41	-9
Cc1cccc(OCc2nnc(SCC(=O)Nc3cccc(F)c3C)o2)c1	44*	11	25	0
O=C(CSc1ccc2nnc(-c3ccncc3)n2n1)Nc1cccc(C(F)(F)F)c1	-1	90*	-11	47*
